Assay results from the supplement of paper PMC11417369.
Over roughly 25,000 sequences, “ln(normalized median fluorescence intensity)” has its median near 9.7; the highest 2% begin near 11. What follows is part of a selection rich in the highest values, with near analogues and random picks from the rest.

These sequences were tested on PfAP2-HC AP2 domain (GST-tagged) (assay: gcPBM binding intensity (ln(normalized median fluorescence intensity)); higher = stronger DNA binding).
How it was run: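 In this array assay, P. falciparum DNA-binding domains with a GST tag, expressed in E. coli, were applied for 1 h to primer-extended double-stranded 36-bp intergenic genomic probes and negative controls on an Agilent 4 × 180k array. Bound protein was visualised with Alexa488 anti-GST antibody at 488 nm. Binding intensity is the highest Masliner-normalised natural-log median intensity across replicate spots of either probe orientation.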

| Sequence | gcPBM binding intensity (ln) |
| --- | --- |
| TAATTATGCAGACACACACACACACCCAACTAAAAA [CACACA_site2569] | 10.4 |
| GAATATTAAACAAACACACACACATATATTTATATA [CACACA_site7563] | 11.1 |
| AAAACACCCAAACACACACACACATATATATATATA [CACACA_site9119] | 10.8 |
| ATAATAAGGTTAAGCACACATATTACATATATAACT [CACACA_site3356] | 10 |
| GTATTACAACGACACACACACCTATATATCATAGTA [CACACA_site7877] | 10.5 |
| AACACATACAAACACACACACAAAAAAAAAAAAAAA [CACACA_site393] | 10.4 |
| ATAATAAAAAAAAATGCACACATATATATATATATA [CACACA_site8766] | 9.8 |
| CACCCATAGAAACACACACACGCATAAAAAAAAAAA [CACACA_site1513] | 10.7 |
| TCATTTTATTTTTTCACACACACATCTATATTTATA [CACACA_site7547] | 10.2 |
| AATATATAAATATATACACACAAAAACATATATATA [CACACA_site1318] | 9.99 |
| TTTTTTCTTTTTATGTGTACTTATTTTATTTAATAA [XGTACX_site1080] | 9.76 |
| ATATATATATAATGAAGTACGAAAAAATAAGAAATG [XGTACX_site4001] | 9.9 |
| TACTTACCAAAATACACACACACACCCAATATATAA [CACACA_site1871] | 10.5 |
| GAGATAAAATAAAACACACACATATATTTATATAAC [CACACA_site7098] | 10.9 |
| TATTAATTATTATGACATACATATCAGTTATTAAAA [CACACA_negctrl_site600] | 9.35 |
| TTAAAATTTTTCAAAAGTACATAAATAATATATATT [XGTACX_site4694] | 9.32 |
| ATATTAAGTTTTATTACACACTCTCAATTTTTATTT [CACACA_site4206] | 9.87 |
| TACACATACCCATACACACGCATAGAAACATACGAA [CACACA_site5212] | 10.2 |
| CAGCTCTTAAGAATTACACACATATACACATATATA [CACACA_site7524] | 9.95 |
| ATCATTTGCTCACGCACACACACATAAAAAGAAAAA [CACACA_site4349] | 10.2 |
| AAATAAATGAAACACACACACACAAAAAAAAAAAAC [CACACA_site2625] | 10.9 |
| AAGGTAAACGGACACACACACATACAAAAAAAAAAA [CACACA_site5961] | 11.3 |
| CCAACAAAAATAAGCACACACAAATATACATACATA [CACACA_site3606] | 11.1 |

| Sequence | gcPBM binding intensity (ln) |
| --- | --- |
| ACATTATGCCATAAATGTACACATACATATACACAG [XGTACX_site1330] | 9.66 |
| CAAATACAGAAACACACACACATATACATATATATA [CACACA_site3498] | 10.4 |
| ATATTATACATTTATACACACATAAAAAGACAAAAA [CACACA_site3565] | 9.92 |
| TTAATAACAAAATAAACACACATATATAAATACACA [CACACA_site6849] | 10.5 |
| AGCAGACACCAACACACACACATATATATATATATA [CACACA_site337] | 10.5 |
| AAAAAAAAGAAAAACACACACATATTTATTTATAAC [CACACA_site6600] | 10.2 |
| AAAAAAAAAAGACACACACACATATTTATTTATATA [CACACA_site6484] | 10.4 |
| TACCTATACAGACACACACACACACGCCCACAAAAA [CACACA_site6375] | 11.1 |
| ACTAAAAAAATAAACACACAGATTTATATAATATAT [CACACA_site4884] | 9.83 |
| ATTGCATTTGTAGATAATACAATATGGATTGTTATA [CACACA_negctrl_site1749] | 9.44 |
| TTTATTAGTAATTATACACACATATAAAATGAATAA [CACACA_site6754] | 9.67 |
| TACATGTATAAATAAGCACACATGTGGATATGTACA [CACACA_site93] | 10 |
| AAAAAAAAAAAAAAATGTACAAAAATTACTATAAAA [XGTACX_site7683] | 9.48 |
| TATATATAGAAACACACACACACACCCAAGCGTAGC [CACACA_site63] | 10.6 |
| TTTGTAAGTCTTTGTTGTACTCAATAGAATGAAGAA [XGTACX_site8930] | 9.45 |
| GTATATATTTAAACACGTACACAAAACCCAAAAAAT [XGTACX_site8110] | 9.95 |
| CATACACGCGGACACACACACACACGCATATATAAC [CACACA_site6427] | 11.2 |
| AATATAATGCAATATACACACATATATTTCTCTTTT [CACACA_site7276] | 9.94 |
| TAAACAGACATATAAACACACATACATACATACATA [CACACA_site7215] | 10.2 |
| ATAGCATATATTTTTTGTACATATGTTATATATATA [XGTACX_site2184] | 9.66 |
| ATAATTTGGAAACACACACACACACCCACATATATA [CACACA_site2286] | 10.5 |
| TATACTCAGAAACACACACACACACCCAAAAAAAAA [CACACA_site4434] | 11.1 |
| AAAAAAATTAAACACACACACACATATATATATATA [CACACA_site4718] | 11.5 |

| Sequence | gcPBM binding intensity (ln) |
| --- | --- |
| ACTTCAAAAAAAAAAAAATATATATATATATATTAT [GTGCAC_negctrl_site158] | 9.33 |
| AAAAAAAAAAAAAATACACACAAACACAAATTAAAT [CACACA_site5982] | 10.8 |
| TTAGGACAAAAAAAAATAAAAATAAAATAAAATAAT [CACACA_negctrl_site1613] | 9.61 |
| AAAAAAAAAAAAAAAAAAAAACACCCAAAAAAATAT [XGTACX_negctrl_site210] | 10.1 |
| TTCAAATATAAATACACACACATAGCTACAAAATAA [CACACA_site4172] | 11 |
| AAATTATTTCCGTGTACACATAAATATATATTTTAT [CACACA_site5121] | 9.89 |
| AAAGAAGGGAAACACACACACACACCCACAAAAAAA [CACACA_site3766] | 11.4 |
| TGATAATAAGCATACACACACACACCCAAAAAAAAA [CACACA_site721] | 11.2 |
| TATATTATCAAAATGGTGCAATAATTTCTATATTAT [GTGCAC_site9772] | 9.49 |
| AAACCGTGGGAGCACACACACACACGCGCACATATA [CACACA_site6288] | 10.5 |
| CATACAGATGGACACACACACACACCCACAGACAAA [CACACA_site4431] | 10.5 |
| ATATTTATGTAATGTTTGATTTTTTTTTTATGTGTG [CACACA_negctrl_site1422] | 9.88 |
| TGTTGTAACAAAAGTACACACACATTTCTATAAATT [CACACA_site8894] | 9.86 |
| ATAGATATAACATATGCATGTAAAATATAACCACTC [TGCATGCA_site60] | 9.97 |
| AAAAAAAAAAAAAACACACACACACCCATACCCATA [CACACA_site5577] | 10.5 |
| TAAATAAAAAAACACACACACATATATATATATATA [CACACA_site2269] | 11.4 |
| CAGTTTAATTTACATAGTACATAATATTTTAATTTT [XGTACX_site1793] | 9.65 |
| AAACTTGTAAGAAACACACACACACGCATATAAATA [CACACA_site6518] | 10.7 |
| TTAATATAAGCAAATACACACACACCGATATATATA [CACACA_site9269] | 11.1 |
| ATAATAAGCAAACACACACACACAAAAAAAAAAAAA [CACACA_site720] | 11.6 |
| TATACTCATGGACACACACACATACACAGACATACA [CACACA_site5024] | 10.4 |
| ATCAAGCACGAACACACACACACACGCACGCCCACA [CACACA_site6308] | 11.4 |
| AATATAAGGATATATACACACATAAATACATACATA [CACACA_site7859] | 9.99 |

| Sequence | gcPBM binding intensity (ln) |
| --- | --- |
| AAAAAAAAAAAGAAGGAAACATTTGACCAAAAATAT [GTGCAC_negctrl_site404] | 9.58 |
| TACACGTTCTACATTTGTACTTAATTTATACATAAG [XGTACX_site1579] | 9.79 |
| AAAAAAAAAAAAAGCACACACACATATGCGTATATA [CACACA_site953] | 10.3 |
| ATATTAATTATAACTTGTACGTAAAAGGAAAACAAT [XGTACX_site3269] | 9.76 |
| TATTTTGTCATAGAACGTACTTATAAATATTTTTTT [XGTACX_site8424] | 9.5 |
| TATTGTAAGAAAGGCACACAGATAAAATTATTATAT [CACACA_site2921] | 9.87 |
| AATAAATAAAAATGCACACAGTTAACATGTTGAATT [CACACA_site4795] | 10.2 |
| TTTGGTTATATTTAAAAAAGACTAATGAAAATTAAA [XGTACX_negctrl_site526] | 9.35 |
| GCGAAATATTATTATAGTATACAAATACTTCTATGA [CACACA_negctrl_site197] | 9.51 |
| TTAAACTTGAAACACACACACACACCGATATAAAAA [CACACA_site4578] | 10.5 |
| TATACATACATACATACACACACACCGATATATACA [CACACA_site8184] | 10.8 |
| CACCCACCCAGACACACACACACACCCCCACCCATA [CACACA_site367] | 11.6 |
| TGAACACACGAGCACACACACACATCTATATTTATA [CACACA_site6607] | 11.1 |
| GGTACATACAGACACACACACAAAAAAAAAAAAATA [CACACA_site6844] | 11.2 |
| AAAAAGAAAAAAAACACACACAAATATAAATAAATA [CACACA_site1183] | 10.2 |
| AATACATATAAAAGTACACACACACCCATATATATA [CACACA_site8220] | 10.5 |
| ATTCTATATGTTACATAAACCTATATTTTTTTTTTT [CACACA_negctrl_site860] | 9.58 |
| AAAAAATACAGACACACACACACACGCATATAAATA [CACACA_site7644] | 10.8 |
| CAACAAAATAAACACACACACACAAACACAAAAAAA [CACACA_site5806] | 11.4 |
| TATACAAGTATATAGGTGCATATATAAGTATATATT [GTGCAC_site9994] | 9.69 |
| TACACAAGCAGACACACACACATATATATATATATA [CACACA_site1270] | 10.2 |
